Measurements from PubChem BioAssay.
Activity calls are given as the source filed them.

Columns and labels:
[1] = test system: Human papillomavirus type 1a protein E7 (residues 44-93); assay: small molecules binding HPV E7 44-93 – biochemical, small-molecule microarray, residues 44-93, 635 nm fluorescence, primary screen (AID 1108); conditions: fluorescence 635 nm, higher = more signal;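 note: E7 fragment applied at 1 µg/mL in TBST for 1 h at 4 C; score combines spot fluorescence with its signal to noise ratio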
[2] = hepatitis C replication reporter changes, two-sided – Huh7 cells, luciferase reporter, HCV replication inhibitor project, primary screen (AID 1109); conditions: Huh7 HCV replicon luciferase reporter, 48 h; higher = more signal;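 note: huh7 hepatoma cells harbouring a luciferase neomycin HCV replicon reporter; luciferase luminescence as measure of HCV replicon replication; test concentration not given here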
[3] = molecular target: Left-right determination factor 2 (Homo sapiens) (UniProt O00292); assay: small molecules binding LEFTY2 protein – biochemical, small-molecule microarray, 635 nm fluorescence scan, primary screen (AID 1110); conditions: higher = more signal
[4] = molecular target: Calmodulin-1 (Homo sapiens) (UniProt P0DP23); assay: small molecules binding calmodulin-1 with EGTA – biochemical, small-molecule microarray, Cy5-labelled CALM1, profiling panel (AID 1111); conditions: Cy5-CALM1 binding fluorescence, higher = more signal;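 note: labelled calmodulin applied in Tris saline Tween buffer holding calcium plus EGTA and DTT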
[5] = molecular target: Calmodulin-1 (Homo sapiens) (UniProt P0DP23); assay: small molecules binding Ca-loaded calmodulin-1 – biochemical, small-molecule microarray, Cy5-labelled CALM1, plus calcium, artefact control for SMM control-protein annotation, profiling panel (AID 1112); conditions: Cy5-CALM1 binding fluorescence, higher = more signal;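 note: score merges spot fluorescence with signal to noise from triplicate slides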
[6] = probe aWnt5a binding to arrayed compounds – biochemical, biotinylated probe, 635/667 nm fluorescence, primary screen (AID 1113); conditions: small-molecule microarray, higher = more signal;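 note: score merges 667 nm fluorescence intensity with signal-to-noise per printed feature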
[7] = probe aShh binding to arrayed compounds – biochemical, biotinylated probe, 635/667 nm fluorescence, primary screen (AID 1114); conditions: small-molecule microarray, higher = more signal;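 note: probe is biotin-labelled aShh protein from a stem cell growth factor screen; measures binding of labelled protein to compounds printed on the slide; score merges feature fluorescence at 667 nm with signal-to-noise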
[8] = probe aNog binding to arrayed compounds – biochemical, biotinylated probe, 635/667 nm fluorescence, primary screen (AID 1115); conditions: small-molecule microarray, higher = more signal;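 note: probe is biotinylated aNog protein used at 0.15 µg/mL for 1 h at 4 C; z-score combines 667 nm fluorescence of each spot with its signal to noise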
[9] = molecular target: Torsin-1A-interacting protein 1 (Homo sapiens) (UniProt Q5JTV8); assay: compound microarray binding of lysate hLAP1 – cell lysate, small-molecule microarray, COS7 lysate, 635/667 nm fluorescence, primary screen (AID 1116); conditions: 635 nm fluorescence, higher = more signal
[10] = molecular target: Alpha-bungarotoxin (Bungarus multicinctus) (UniProt P60615); assay: compounds binding labelled alpha-BTX control protein – biochemical, small-molecule microarray, Alexa647 label, 635/667 nm fluorescence, artefact control for SMM control protein annotation, profiling panel (AID 1117); conditions: alpha-BTX-A647 binding fluorescence, higher = more signal
Albumin (Bos taurus) = Albumin (Bos taurus) (UniProt P02769); assay: compounds binding labelled BSA control protein – biochemical, small-molecule microarray, Alexa647 label, 635/667 nm fluorescence, artefact control for SMM control protein annotation, profiling panel (AID 1118); conditions: BSA-A647 binding, fluorescence 635 nm, higher = more signal;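 note: score merges 667 nm emission intensity and signal-to-noise per printed compound spot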
[11] = probe aXIP binding to arrayed compounds – biochemical, NeuroSMM set, 635/667 nm fluorescence, primary screen (AID 1119); conditions: small-molecule microarray, higher = more signal, called active from +8 up or from −8 down;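 note: probe is the protein aXip251-270 applied at 1 µg/mL to compound-printed slides; binding of probe to printed compounds measured as 667 nm fluorescence plus signal to noise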
[12] = probe aNOTCH3 binding on compound microarray – biochemical, small-molecule microarray, 635/667 nm fluorescence, primary screen (AID 1120); conditions: higher = more signal;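 note: probe is a biotin-tagged antibody raised against NOTCH3 rather than NOTCH3 protein; score merges spot fluorescence near 667 nm with spot signal to noise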
[13] = probe aNOTCH2 binding on compound microarray – biochemical, small-molecule microarray, 635/667 nm fluorescence, primary screen (AID 1121); conditions: higher = more signal;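 note: score merges feature fluorescence read at 667 nm with its signal to noise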
[14] = molecular target: Carbonic anhydrase 2 (Homo sapiens) (UniProt P00918); assay: compounds binding carbonic anhydrase 2 – biochemical, small-molecule microarray, Alexa647-labelled CAII, profiling panel (AID 1122); conditions: CAII-A647 binding fluorescence, higher = more signal
[15] = COS7 lysate on small-molecule microarray, probe aHis, 635 nm (AID 1123); conditions: COS7 cell lysate, fluorescence, higher = more signal;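 note: z-score combines 667nm fluorescence intensity with signal-to-noise per printed compound spot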
[16] = probe aLAP1 signal on lysate-treated microarray – cell lysate, small-molecule microarray, COS7 lysate, primary screen (AID 1124); conditions: probe aLAP1, fluorescence, higher = more signal;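 note: lysate comes from COS7 cells expressing LAP1 and is applied at 0.3 µg/mL; score merges spot fluorescence near 667 nm with signal-to-noise over triplicate slides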
Sam68 (KHDRBS1) = assay: compounds binding KHDRBS1 protein – biochemical, small-molecule microarray, 635 nm fluorescence, primary screen (AID 1125); conditions: higher = more signal;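 note: score merges 667 nm channel intensity with signal to noise over triplicate slides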
[17] = test system: Chordin-like protein 2 (CHRDL2); assay: compounds binding chordin-like 2 – biochemical, small-molecule microarray, 635 nm fluorescence, primary screen (AID 1126); conditions: fluorescence 635 nm, higher = more signal;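 note: printed compound slides probed with Chrdl2 protein at 4 µg/mL for 1 h at 4 C; score merges 667 nm emission intensity with signal to noise over three replicate slides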
[18] = molecular target: Concanavalin-A (Canavalia ensiformis) (UniProt P02866); assay: compounds binding concanavalin A lectin – biochemical, small-molecule microarray, Alexa647 label, 635 nm, artefact control for SMM control protein annotation, primary screen (AID 1127); conditions: ConA-A647 binding fluorescence, higher = more signal;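 note: z combines 667 nm emission intensity with signal-to-noise across three replicate slides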
Sequence of Concanavalin-A (Canavalia ensiformis) (P02866 whole entry, looked up): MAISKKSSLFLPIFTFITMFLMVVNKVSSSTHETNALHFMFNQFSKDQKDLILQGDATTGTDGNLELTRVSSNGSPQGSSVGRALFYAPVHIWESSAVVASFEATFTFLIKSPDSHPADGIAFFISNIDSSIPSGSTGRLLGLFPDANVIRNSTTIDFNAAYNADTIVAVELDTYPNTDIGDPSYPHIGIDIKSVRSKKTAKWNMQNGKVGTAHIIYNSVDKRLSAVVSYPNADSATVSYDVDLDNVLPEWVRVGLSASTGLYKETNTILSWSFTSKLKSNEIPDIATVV

Sequence of Albumin (Bos taurus) (P02769 whole entry, looked up): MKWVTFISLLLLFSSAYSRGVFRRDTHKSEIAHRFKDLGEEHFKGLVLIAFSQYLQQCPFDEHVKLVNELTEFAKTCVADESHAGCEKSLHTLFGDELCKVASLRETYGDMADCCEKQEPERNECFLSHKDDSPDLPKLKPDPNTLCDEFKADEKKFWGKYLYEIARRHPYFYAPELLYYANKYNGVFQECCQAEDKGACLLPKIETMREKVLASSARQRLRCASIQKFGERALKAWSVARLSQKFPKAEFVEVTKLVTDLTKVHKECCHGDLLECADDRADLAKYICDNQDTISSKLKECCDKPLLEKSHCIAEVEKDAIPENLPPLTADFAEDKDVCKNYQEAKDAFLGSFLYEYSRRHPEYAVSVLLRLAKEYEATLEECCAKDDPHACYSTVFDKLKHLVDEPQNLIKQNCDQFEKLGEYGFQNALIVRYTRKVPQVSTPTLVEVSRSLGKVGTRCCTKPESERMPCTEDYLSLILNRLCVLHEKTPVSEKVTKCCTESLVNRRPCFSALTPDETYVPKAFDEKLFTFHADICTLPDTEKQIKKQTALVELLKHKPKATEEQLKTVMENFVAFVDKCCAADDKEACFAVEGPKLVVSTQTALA
Sequence of Alpha-bungarotoxin (Bungarus multicinctus) (P60615 whole entry, looked up): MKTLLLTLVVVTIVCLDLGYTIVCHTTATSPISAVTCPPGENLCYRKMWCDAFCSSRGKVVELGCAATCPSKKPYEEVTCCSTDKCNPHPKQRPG
Sequence of Torsin-1A-interacting protein 1 (Homo sapiens) (Q5JTV8 whole entry, looked up): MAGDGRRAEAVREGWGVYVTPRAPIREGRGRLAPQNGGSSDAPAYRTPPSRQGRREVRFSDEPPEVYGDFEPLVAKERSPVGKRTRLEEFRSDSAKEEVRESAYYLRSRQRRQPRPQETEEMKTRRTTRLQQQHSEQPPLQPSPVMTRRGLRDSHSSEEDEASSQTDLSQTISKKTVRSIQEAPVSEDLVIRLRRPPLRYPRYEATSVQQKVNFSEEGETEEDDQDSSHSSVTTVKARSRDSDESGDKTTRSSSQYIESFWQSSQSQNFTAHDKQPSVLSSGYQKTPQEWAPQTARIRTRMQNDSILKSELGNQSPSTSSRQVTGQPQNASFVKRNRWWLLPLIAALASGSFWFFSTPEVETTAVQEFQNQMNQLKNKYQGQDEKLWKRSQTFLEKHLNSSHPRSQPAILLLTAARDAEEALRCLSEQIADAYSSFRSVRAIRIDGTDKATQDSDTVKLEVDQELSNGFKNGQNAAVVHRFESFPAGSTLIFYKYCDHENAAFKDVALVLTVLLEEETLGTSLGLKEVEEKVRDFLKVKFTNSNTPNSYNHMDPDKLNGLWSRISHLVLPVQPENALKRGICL
Sequence of Left-right determination factor 2 (Homo sapiens) (O00292 whole entry, looked up): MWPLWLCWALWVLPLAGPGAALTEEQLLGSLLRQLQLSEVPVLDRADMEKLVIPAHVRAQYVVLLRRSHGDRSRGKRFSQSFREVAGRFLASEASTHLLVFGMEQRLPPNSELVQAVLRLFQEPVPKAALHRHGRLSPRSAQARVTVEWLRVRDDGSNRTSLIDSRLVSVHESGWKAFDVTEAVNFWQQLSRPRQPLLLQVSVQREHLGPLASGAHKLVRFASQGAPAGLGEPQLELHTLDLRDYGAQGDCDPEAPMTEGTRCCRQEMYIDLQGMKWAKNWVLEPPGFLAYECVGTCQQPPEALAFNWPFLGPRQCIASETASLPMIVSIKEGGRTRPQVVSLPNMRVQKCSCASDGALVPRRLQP

SMILES | composite z-score [1] | z-score [2] | composite z-score [3] | composite z-score [4] | composite z-score [5] | composite z-score [6] | composite z-score [7] | composite z-score [8] | composite z-score [9] | composite z-score [10] | composite z-score (Albumin (Bos taurus)) | composite Z-score [11] | composite z-score [12] | composite z-score [13] | composite z-score [14] | composite z-score [15] | composite z-score [16] | composite z-score (Sam68 (KHDRBS1)) | composite z-score [17] | composite z-score [18]
O=C1C2C=CC(C(O)C3CC=CCC3)N(Nc3ccccc3)C2C(=O)N1c1ccccc1 (stereo not given) | 1.44 | -0.463 | 0.0066 | 1.08 | -0.0425 | -0.098 | 0.128 | 0.821 | 0.946 | 1.78 | 0.918 | 2.06 (inactive) | 0.366 | 0.0607 | 0.749 | 2.33 | 0.093 | 1.07 | 0.718 | 0.567
COc1cc(NN2C(C(O)c3ccco3)C=CC3C(=O)N(C)C(=O)C32)cc(OC)c1OC (stereo not given) | 0.02 | -0.0965 | 0.173 | 0.723 | -0.0913 | 0.107 | 0.394 | 0.415 | 0.447 | 0.509 | 0.593 | 0.319 (inactive) | 0.313 | 0.267 | 0.738 | 0.815 | -0.0901 | 0.633 | 0.861 | 0.215
C=CC[C@@H](OC(=O)Nc1ccc(OC)cc1)c1ccc(O)c(F)c1 | 0.954 | -1.73 | -0.784 | -0.976 | -0.427 | -0.184 | 0.0141 | -0.0602 | 1.55 | -0.418 | 0.66 | 0.683 (inactive) | -0.266 | -0.153 | 0.493 | 1.93 | 0.738 | -0.56 | -0.861 | -0.9
CCC#CCN(Cc1ccccc1Br)[C@H](/C=C/C1CC1)[C@@H](O)Cc1ccccc1 | -1.04 | -2.19 | -0.398 | -0.414 | -0.659 | -0.197 | -0.214 | -0.209 | -0.675 | -0.229 | 0.0902 | -0.457 (inactive) | -0.262 | -0.176 | -0.458 | -0.408 | -0.477 | -0.549 | -0.784 | -0.138
NCCCCCNC(=O)[C@@H]1C[C@@H]2C(=O)N[C@@H](CCCCN)C(=O)N2[C@@H]1c1ccc(O)cc1 | 1.37 | -1.48 | 1.15 | 1.44 | 0.325 | -0.0286 | 0.246 | -0.103 | 1.51 | 1.2 | -0.321 | 0.562 (inactive) | 0.353 | -0.0162 | 0.635 | 2.38 | 0.103 | 1.3 | 1.38 | 1.15
O=C1N(Cc2ccccc2)c2ccccc2C[C@]12N=C(c1ccc(OCCCO)cc1)O[C@@H]2c1ccccc1 | 0.732 | -3.02 | 0.133 | 0.51 | -0.249 | -0.0179 | -0.332 | -0.356 | -0.0883 | 0.743 | 0.185 | 0.109 (inactive) | 0.0203 | -0.161 | 0.529 | 1.86 | 0.274 | 0.48 | 0.441 | 1.02
COc1cc2c(cc1O)C(c1ccc(CN3CCCC3)cc1)N(Cc1cc3c(cc1Br)OCO3)CC2 (stereo not given) | -1.28 | -2.92 | -0.248 | 1.47 | 0.91 | -0.109 | -0.2 | 0.114 | 0.16 | 0.132 | 0.905 | 0.0698 (inactive) | -0.0089 | -0.102 | 0.891 | 0.796 | 0.119 | -0.521 | -0.0867 | 0.655
Cc1ccccc1C(O)C1C=CC2C(=O)NC(=O)C2N1Nc1ccccn1 (stereo not given) | -0.439 | 0.331 | 0.263 | -0.285 | -0.206 | -0.221 | -0.349 | -0.0682 | 0.692 | 0.173 | 0.65 | 0.497 (inactive) | -0.15 | -0.14 | 0.355 | 0.78 | 0.483 | -0.805 | 0.102 | -0.227
CC(C)C(CO)N1C(=O)[C@@H]2C3C(=O)OCCC/C=C\[C@H]3OC23C=CCN(c2ccc4ccccc4c2)C(=O)[C@@H]13 (stereo not given in full) | -0.812 | -1.23 | -1.43 | -0.14 | -0.132 | -0.0405 | -0.0822 | 0.117 | -0.427 | -0.287 | 0.974 | 0.503 (inactive) | -0.0716 | -0.156 | 0.941 | -0.201 | -0.18 | -1.02 | -1.28 | -0.612
COC(=O)[C@@]1(Cc2ccc(OC)cc2)[C@H]2c3cc(C(=O)N4CCCC4)n(CCc4c[nH]c5ccc(O)cc45)c3C[C@H]2CN1C(=O)c1ccccc1 | 1.39 | -1.51 | 0.148 | 0.797 | 0.202 | 0.14 | 0.315 | 0.863 | 1.4 | 0.485 | 0.863 | 0.714 (inactive) | 0.298 | 0.0409 | 0.774 | 2.05 | 0.441 | 1.34 | -0.135 | 0.992
CCCN1C(=O)[C@]2(Cc3ccccc31)N=C(c1ccc(OCCCO)cc1)O[C@@H]2c1ccccc1 | 1.42 | -3.29 | -0.148 | 1.98 | -0.317 | 0.0427 | 1.17 | 0.401 | 0.414 | 1.28 | -0.0671 | 0.0068 (inactive) | 0.247 | -0.125 | 0.625 | 2.19 | 0.402 | 1.24 | -0.184 | 0.884
